# Reference: the supplement of paper PMC6555819
# Experiments:
# Test in all cases: PBM binding z-score (relative to random genomic background probes); higher = stronger binding; sequences stand for … in GC…GCGATTGACAGCGTAGAATGAAGG
# [1] = test system: FXR:RXRa (NR concentration 270 nM, RXRa partner concentration 90 nM)
# In short: (§1)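 On custom Agilent 4×180K arrays, double-stranded probes with 34-nt variable regions carried direct-repeat seeds, single-nucleotide variants, half-site ablations or random human genomic background. Ligand-free nuclear receptor dimers were applied for 1 h, and binding was read with antibodies against each partner (one per run). Binding z-scores come from regression-normalized fluorescence, with the random background probes as reference.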
# [2] = test system: LXRa:RXRa (NR concentration 270 nM, RXRa partner concentration 90 nM)
# In short: as §1
# [3] = test system: LXRa homodimer (NR concentration 270 nM)
# In short: as §1
# [4] = test system: LXRb:RXRa (NR concentration 270 nM, RXRa partner concentration 90 nM)
# In short: as §1
# [5] = test system: LXRb homodimer (NR concentration 270 nM)
# In short: as §1
# [6] = test system: PPARa:RXRa (NR concentration 270 nM, RXRa partner concentration 90 nM)
# In short: as §1
# [7] = test system: PPARg:RXRa (NR concentration 180 nM, RXRa partner concentration 90 nM)
# In short: as §1
# [8] = test system: PPARg:RXRa 270nM:90nM, anti-RXR (NR concentration 270 nM, RXRa partner concentration 90 nM)
# In short: as §1
# [9] = test system: PPARg:RXRa 30nM:10nM, anti-RXR (NR concentration 30 nM, RXRa partner concentration 10 nM)
# In short: as §1
# [10] = test system: PPARg:RXRa 90nM:30nM, anti-RXR (NR concentration 90 nM, RXRa partner concentration 30 nM)
# In short: as §1
# [11] = test system: PPARg:RXRa DBDmut IVT, anti-RXR (DBD mutation: RXRa K156A/R161A, NR concentration 270 nM, RXRa partner concentration 90 nM)
# In short: as §1
# [12] = test system: PPARg:RXRa IVT, anti-PPARg (NR concentration 270 nM, RXRa partner concentration 90 nM)
# In short: as §1
# [13] = test system: PPARg DBDmut:RXRa IVT, anti-PPARg (DBD mutation: PPARg1 K132A/R137A, NR concentration 270 nM, RXRa partner concentration 90 nM)
# In short: as §1
# [14] = test system: PPARg DBDmut IVT, anti-PPARg (DBD mutation: PPARg1 K132A/R137A, NR concentration 270 nM)
# In short: as §1
# [15] = test system: PPARg homodimer (NR concentration 180 nM)
# In short: as §1
# [16] = test system: PXR:RXRa (NR concentration 270 nM, RXRa partner concentration 90 nM)
# In short: as §1
# [17] = test system: PXR homodimer (NR concentration 270 nM)
# In short: as §1
# [18] = test system: RARa:RXR (NR concentration 270 nM, RXRa partner concentration 90 nM)
# In short: as §1
# [19] = test system: RARa homodimer (NR concentration 270 nM)
# In short: as §1
# [20] = test system: RARb:RXRa (NR concentration 270 nM, RXRa partner concentration 90 nM)
# In short: as §1
Sequence,PBM binding z-score [1],PBM binding z-score [2],PBM binding z-score [3],PBM binding z-score [4],PBM binding z-score [5],PBM binding z-score [6],PBM binding z-score [7],PBM binding z-score [8],PBM binding z-score [9],PBM binding z-score [10],PBM binding z-score [11],PBM binding z-score [12],PBM binding z-score [13],PBM binding z-score [14],PBM binding z-score [15],PBM binding z-score [16],PBM binding z-score [17],PBM binding z-score [18],PBM binding z-score [19],PBM binding z-score [20]
GCGACTGGGGCATCAGCAGGTTACCCTAACTTAA,-0.187,-0.0714,-0.26,0.646,-1.16,1.32,0.617,0.949,-0.87,0.118,3.51,2.87,-0.922,-0.0321,0.248,0.197,-0.267,0.596,-0.765,0.794
CAAACTAGGTCAAGGTTAAAGTCGGTTTGTGCCA,4.21,3.75,1.17,2.93,0.57,5.22,9.29,8.04,6.64,9.18,8.28,8.73,1.13,0.568,2.77,3.05,0.428,3.41,0.337,4.2
GGAACGAGGGCAAGTTGATAACAGAGTTTGATGG,0.773,0.307,-0.071,0.262,-0.233,1.76,1.52,1.14,0.316,1.03,3.17,2.87,0.0927,0.0422,0.807,0.857,0.526,0.565,-0.181,2.38
ACAGACAGGTGATGAAGGAAACTCAGGCTATCAT,0.101,-0.0621,-0.0645,-0.383,-0.211,0.0161,0.66,-0.12,0.224,-0.159,-0.00583,0.186,0.678,0.42,0.36,-0.196,0.0696,0.162,0.228,0.275
CCTTACGGGTCACGATGTTATAGCACGACGAGCG,5.82,3.85,0.154,3.42,-0.0634,5.51,6.19,5.77,3.09,4.59,3.85,4.86,0.952,0.0806,2.01,3.41,0.295,4.22,0.866,4.39
ACTTTTAGTTGACTTAGGGCAACCGATACGACGC,0.918,0.796,0.546,0.578,1.38,0.361,0.9,0.521,0.607,0.54,0.679,0.936,1.38,1.82,0.639,0.436,0.106,0.954,0.984,1.23
TGTTGTAGATCAAAGGTTAAGAAAGCCGAAGCCT,1.59,2.17,0.185,1.96,0.623,4.47,7.96,7.88,7.16,9.01,-0.0218,3.76,0.531,0.517,1.54,2.04,0.18,2.87,0.902,1.89
ATCTCTAGGTCAAGTTCAGTGAAAGATCGATAGA,5.11,5.65,4.79,3.98,3.26,4.74,5.82,5.4,2.79,4.77,6.76,6.5,2.13,1.61,2.41,3.45,2.13,3.16,1.74,4.55
CCGACTGGGGCAAAGGCTACCATACTCAGTACGA,-0.192,-0.314,-0.186,-0.213,-1.35,2.78,6.74,6.84,5.04,6.61,2.79,3.71,-0.0188,-0.284,0.531,-0.487,-0.267,-0.203,-0.204,0.812
ACCAGTTGGTCAGCTGAGGTCACACACAATTCGG,4.09,3.33,2.22,3.21,0.296,3.54,1.58,2.14,0.389,1.17,1.19,2.26,0.45,-0.406,2.59,5.42,2.07,4.41,0.742,3.71
CCTTACGGGTCACTCACAGGTTATAGCATTTGGA,4.95,4.32,0.653,3.67,0.243,5.1,4.15,3.82,1.29,2.78,3.1,3.43,0.37,0.401,3.21,3.56,0.559,4.46,1.29,3.77
CGTCCAAGGTCAGCAGCTCAGTGAAAGCGACGTG,5.06,3.06,-0.124,2.14,-0.454,4,1.68,2.61,0.139,1.47,2.5,2.27,-0.354,-0.261,1.96,2.16,-0.1,2.83,0.297,4.83
ATATGTAGGTTACATCCGGGTCATACAGGCTATG,2.09,4.15,1.41,2.85,0.809,4.64,6.34,5.27,2.96,4.81,7.27,7.54,4.07,3.35,3.84,3.46,1.19,4.26,0.627,2.41
AGTCAAAGTTCAGGATGAGGTAACGTAAAGCACG,4.14,3.93,1.07,2.02,0.238,3.58,4.66,4.92,2.26,3.84,0.224,2.35,0.915,0.721,2.23,3.14,1.49,3.09,0.768,4.37
CCTAGCAGGCCAGGGTGACTCAAGCATTTCGCTT,-0.306,-0.411,-0.589,-0.526,-1.43,0.023,-0.26,-0.0399,-0.987,-0.126,0.555,0.0938,-1.83,-1.19,-0.646,-0.537,-0.777,-0.0885,-0.299,0.148
CCTTACGGGTCACGAGATTATAGCACGACGAGCG,6.02,4.05,0.0796,3.37,0.00532,5.42,6.21,5.93,2.99,4.95,4.81,4.72,1.92,0.779,2.33,3.46,0.13,4.62,1.2,4.26
ATATGTAGGTTAGCTGGGGTGATTCAGACTAGGC,2.08,0.979,0.289,1.32,0.553,2.85,3.26,2.89,0.853,1.94,6.78,5.76,1.88,1.63,1,1.55,0.409,1.31,1.29,1.07
ACTATTAGTTGAGACCAGGGCAACCGATAGGTTG,0.433,-0.242,-0.0882,-0.177,0.0937,0.067,0.508,0.263,0.00186,-0.189,0.0901,0.557,0.284,0.911,-0.00507,0.204,0.236,0.191,0.419,0.628
AGAATGAGGTTAAGATCTGGGAAACAGAATACAT,1.95,1.82,-0.135,1.51,-0.0689,3.64,2.13,2.39,0.969,1.84,2.76,3,1.23,0.832,0.543,1.03,0.115,1.69,0.301,1.9
GCTGCTAGGTCAGGTTGGTGAGCTAACGGGTACG,1.04,0.598,-0.365,0.053,-0.485,1.22,0.336,0.876,-0.603,0.225,2.52,1.93,-0.822,-0.37,0.201,0.142,-0.5,0.873,-0.817,3.24
ATCTCTAGGTAAAGTTCCGTGAAAGATCGATAGA,0.524,0.229,0.166,0.245,0.829,0.649,0.291,0.898,0.751,0.543,2.64,1.76,0.867,0.679,0.653,0.0557,0.396,0.388,1.19,0.403
CCTACTGGGCCCAGGTCATTGATCAGTCAAAGCA,1.37,1.52,0.696,1.88,-0.506,2.17,0.602,1.4,0.0346,0.505,-0.465,1.3,-0.756,-1.2,0.811,1.72,0.241,2.05,0.064,1.95
CTACCAAGGTGAACAAGGTAGTTGATTACTATTC,0.29,0.269,-0.28,0.647,-0.774,1.19,0.675,0.808,0.0377,0.215,2.65,2.48,0.56,0.814,0.0631,0.0464,-0.0276,0.456,-0.151,1.53
TAGCCTAGATCATGGGCCAGTATACCACGCGAAC,-0.688,-0.764,-0.759,-0.614,-0.395,-0.574,0.555,-0.555,-0.628,-0.462,0.188,0.69,-0.074,-0.614,-1.13,-0.835,-0.709,-0.943,-0.47,-0.479
TCTTGTAGATCAGCAGGTTAAGCAAGCTGGCCAA,0.0214,0.292,-0.676,0.24,-0.51,0.793,-0.47,1.26,2.15,1.62,1.37,0.191,-0.396,0.0188,-0.763,0.022,-0.446,0.058,-1.03,0.0308
CCAGACATGTGAGAAGGTAACTCAGCCTCGATTA,-0.141,0.0863,0.298,-0.057,0.106,-0.106,0.462,-0.748,-0.305,-0.419,0.325,-0.238,0.124,0.154,0.72,-0.0196,0.307,0.384,1.03,-0.14
ATACCAAGGTGATCGTCAGGTCGTTGATACTAAC,1.07,0.928,0.311,0.454,-0.244,0.892,0.38,0.265,0.184,0.227,0.522,1.08,0.616,-0.131,0.369,1.24,0.399,1.23,-0.256,1.12
ATTAGTTGGTCAGCTGAGGTCACACACAATTCGG,3.77,3.68,3.19,3.95,1.13,3.96,2.32,2.81,1.44,2.13,2.22,3.28,0.989,1.49,3.67,5.59,2.59,4.84,2.74,3.72
